Measured values: PubChem BioAssay AID652029 (The Scripps Research Institute Molecular Screening Center, 2013)
The other results are listed elsewhere or left out. A number with no mark means an inactive call. Activity calls are given as the source filed them.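 The calls were made as follows: active = inhibition of LYPLA2 enzyme probe labeling above about 50% (limit read from the data); inactive = inhibition below that limit.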

target: Acyl-protein thioesterase 2 (Homo sapiens) (UniProt O95372); assay: blockade of human LYPLA2 probe labeling – gel-based competitive ABPP, fluorescence, assay provider, late-stage follow-up (AID 652029); conditions: rhLYPLA2 in mouse brain proteome, gel ABPP FP-Rh; at 20 µM; active compounds read high;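 also: loss of FP-Rh probe labeling of the LYPLA2 gel band measured as band density; 0% = DMSO only control band and 100% = blank gel background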
Sequence (O95372 whole entry, looked up): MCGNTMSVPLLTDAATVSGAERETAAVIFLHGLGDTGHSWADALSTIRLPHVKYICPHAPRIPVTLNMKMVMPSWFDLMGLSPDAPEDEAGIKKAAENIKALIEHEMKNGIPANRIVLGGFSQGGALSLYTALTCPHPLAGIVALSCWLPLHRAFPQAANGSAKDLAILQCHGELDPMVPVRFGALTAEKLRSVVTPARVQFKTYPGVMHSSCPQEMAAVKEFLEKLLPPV

| SMILES | inhibition |
| --- | --- |
| O=C1C2CCCN2C(=O)N1CCCCN1CCN(c2cccc(C(F)(F)F)c2)CC1 (stereo not given) | 44% |
| CC(=O)c1ccc(N2CCN(C(=O)C3CCN(S(=O)(=O)c4ccc5c(c4)CC(C)N5C(=O)C4CC4)CC3)CC2)cc1 (stereo not given) | 70% (active) |
| CCC(=O)c1ccc(OCC(O)CN2CCN(c3cccc(C(F)(F)F)c3)CC2)cc1 (stereo not given) | 18% |
| O=C(CCCN1C(=O)c2cccc3cccc(c23)C1=O)N1CCN(Cc2ccc3c(c2)OCO3)CC1 | 25% |
| COc1ccc(N2CCN(C(=O)c3ccc(N4CCCCS4(=O)=O)cc3)CC2)cc1 | 49% |
